CYP2C19 inhib: inhibitors of human CYP2C19. 96,000 compounds, 21% hits. P33261. CYP2C19 Supersomes, luciferin-H EGE luminescence, 30 min. AID 778. inhibition, % at 5 µM;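 active means CYP2C19 inhibition above a set limit at 5 µM in the primary screen, cut at about 50% in these data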;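 further: plate controls were negative control wells for no effect and 2.5 mM tranylcypromine positive control for full effect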
sEH act: soluble epoxide hydrolase (human) activation | P34913 | purified human sEH enzymatic activity, activator screen | activation, % at 2 µM | 91,000 compounds, 0.04% hits | AID 717; in the data active means activation above about 37%
Target sequence (P34913 whole entry, looked up): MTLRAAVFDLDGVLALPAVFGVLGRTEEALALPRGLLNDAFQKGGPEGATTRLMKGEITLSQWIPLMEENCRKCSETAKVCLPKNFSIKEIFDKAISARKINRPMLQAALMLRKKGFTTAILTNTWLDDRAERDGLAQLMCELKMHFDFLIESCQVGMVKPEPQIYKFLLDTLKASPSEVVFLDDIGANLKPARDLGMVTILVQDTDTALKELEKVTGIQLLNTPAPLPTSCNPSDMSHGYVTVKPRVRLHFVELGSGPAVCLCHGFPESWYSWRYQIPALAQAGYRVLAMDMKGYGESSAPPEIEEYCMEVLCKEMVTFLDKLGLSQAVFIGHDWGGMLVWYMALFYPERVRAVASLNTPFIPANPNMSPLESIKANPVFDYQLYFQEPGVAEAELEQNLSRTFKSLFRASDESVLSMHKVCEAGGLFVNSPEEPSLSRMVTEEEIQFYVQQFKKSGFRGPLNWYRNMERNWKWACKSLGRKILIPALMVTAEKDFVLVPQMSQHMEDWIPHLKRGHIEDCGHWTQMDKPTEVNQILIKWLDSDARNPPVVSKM
CYP2C9 act: activators of human CYP2C9 | P11712 | recombinant CYP2C9, luciferin-H conversion, luminescence; stronger effect = higher value; factor 1 = untreated enzyme, 0 = blocked | activation factor at 5 µM | 96,000 compounds, 1.4% hits;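 active means activation factor of 2 or more for CYP2C9 at a 5 µM dose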;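 further: 0 = sulfaphenazole-blocked wells and 1 = vehicle-only wells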
CYP2C9 inhib: human CYP2C9 inhibition. P11712. CYP2C9 Supersomes, luciferin-H conversion, luminescence. inhibition, % at 5 µM. 96,000 compounds, 20% hits. AID 777;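 active means blocking of liver enzyme CYP2C9 beyond about 50% at 5 µM, limit read from the data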
sEH inhibitor: blocks human soluble epoxide hydrolase activity; P34913; recombinant human sEH enzymatic activity assay; inhibition, % at 2 µM; 91,000 compounds, 0.34% hits; AID 707; in the data active means inhibition above about 80%
CYP2C19 act: cytochrome P450 2C19 (human) activation | recombinant CYP2C19, luciferin-H EGE luminescence; stronger effect = higher value; 0 = fully inhibited enzyme, 1 = untreated enzyme | 96,000 tested, under 10 active | P33261 | activation factor at 5 µM | AID 1025;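 active means activation factor of at least 2 at 5 µM in the primary screen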;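 further: 0 = wells with 2.5 mM tranylcypromine and 1 = vehicle-only wells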
An asterisk follows results filed as active; . = not tested or not shown. The list is not random: actives were taken first. Their share in the collection is about 27%.

SMILES	CYP2C19 inhib	sEH act	CYP2C9 act	CYP2C9 inhib	sEH inhibitor	CYP2C19 act
CCOC(=O)c1oc2ccc(S(=O)(=O)Nc3ccc4c(c3)n(C)c(=O)n4C)cc2c1C	79.3*	-6.3	0.1	94.0*	5.4	0.2
COC(=O)c1cc(NC(=O)Cc2ccc(OC)c(OC)c2)cc(C(=O)OC)c1	11.8	6.0	0.2	82.1*	-7.6	0.9
Cc1cc(=O)c2ccccc2s1	28.3	12.2	1.1	-13.0	-11.6	0.7
COc1ccc(Br)cc1S(=O)(=O)N1CC(C)OC(C)C1 (stereo unspecified)	.	3.3	.	.	-0.9	.
COC(=O)c1ccc(N2CCOCC2)c(NC(=O)Nc2cccc(OC)c2)c1	24.4	.	0.3	70.9*	.	0.8
COc1ccc(/C(O)=C2/C(=O)C(=O)N(CCN3CCOCC3)C2c2ccccn2)cc1 (stereo unspecified)	-3.0	-1.1	1.1	-6.1	-1.3	1
CSc1nc(C2CC2)cc(-c2cccs2)c1C#N	5.0	12.4	1.2	-16.0	-13.0	0.9
CCN(CC)C(=O)CSc1nc2c(sc(=S)n2Cc2ccco2)c(=O)n1-c1ccccc1	35.9	17.9	0.5	52.4*	-14.6	0.6
O=C(CSc1nnc(-c2ccncc2)n1-c1ccc(Cl)cc1)NCc1cccs1	96.0*	-3.8	0.2	76.8*	4.3	0
O=C(Cc1c(F)cccc1Cl)Nc1cccnc1	39.2	4.7	0.9	5.8	-1.7	0.6
CCOC(=O)c1c(NC(=O)C2c3ccccc3Oc3ccccc32)sc(C(C)=O)c1C	47.6	-5.5	0.1	94.4*	3.5	0.5
Cn1c(SCc2cccnc2)nc2cccnc21	20.4	-3.5	0.9	14.8	4.5	0.8
O=C(Cc1ncc(C(F)(F)F)cc1Cl)N1CCN(c2ccc(F)cc2)CC1	51.3*	9.3	3.5*	-248.5	-11.5	0.5
NC(=O)C1(N2CCCCC2)CCN(CC(=O)Nc2ccccc2-c2ccccc2)CC1	39.9	4.2	0.8	16.9	-1.6	0.6
CN(CCO)C1=CC(=O)CC(C)(C)C1	.	14.5	.	.	-14.3	.
CCN(CC)c1nc(OCCNC(=O)Nc2ccccc2)nc(N(CC)CC)n1	47.9	-8.2	0.1	88.3*	9.9	0.5
CCC(Oc1ccccc1)C(=O)N1CCN(c2ccccn2)CC1 (stereo unspecified)	79.2*	10.4	0.1	85.4*	-4.8	0.2
Cc1ccc2[nH]c(=O)c(CN(CC3CCCO3)C(=O)c3ccncc3)cc2c1 (stereo unspecified)	97.8*	3.0	0.2	84.3*	0.9	0
O=C(CN1CCN(CC(=O)Nc2ccccc2C(F)(F)F)CC1)Nc1ccccc1F	84.8*	-7.0	0.9	7.3	6.3	0.2
CCOc1cc(C2Nc3ccccc3C(=O)N2c2ccccc2OC)ccc1O (stereo unspecified)	20.9	5.6	0.5	52.3*	-4.2	0.8
CCCCOC(=O)n1c(=O)oc2ccccc21	15.3	2.5	1.1	-14.2	-1.9	0.8
O=C(CSc1nc2scc(-c3ccco3)c2c(=O)n1-c1ccccc1)NCC1CCCO1 (stereo unspecified)	51.7*	4.2	0.3	70.9*	-2.8	0.5
CCN(CC)S(=O)(=O)c1cccc(C(=O)Nc2nncs2)c1	22.2	.	0.7	29.2	.	0.8
CCCCc1nc2ccccc2n1Cc1nnc2n1-c1ccccc1SC2	90.8*	.	0.1	92.4*	.	0.1
COc1ccc(Cl)cc1S(=O)(=O)N1CCN(C(=O)c2ccco2)CC1	94.4*	-1.1	1.1	-12.0	1.2	0.1
SMILES	CYP2C19 inhib	sEH act	CYP2C9 act	CYP2C9 inhib	sEH inhibitor	CYP2C19 act
Cc1cc(C(=O)Nc2nc3c(s2)CCCC3)cs1	3.3	.	0.8	15.9	.	1
Cc1c(S(=O)(=O)N2CCN(C(c3ccccc3)c3ccccc3)CC2)c(=O)n(C)c(=O)n1C	-13.4	11.2	0.8	16.2	-13.0	1.1
CC(C)Nc1nc(-c2ccccc2)nc(-n2ccnc2)n1	23.5	-1.1	0.8	17.5	2.6	0.8
CCOC(=O)c1c(-c2cccs2)csc1NC(=O)CNCCN1CCOCC1	27.7	-6.2	0.3	67.6*	8.2	0.7
O=C(Nc1nc2ccccc2[nH]1)c1ccccc1	41.7	8.5	0.8	17.8	-9.7	0.6
COc1cc(CNCc2ccncc2)cc(Br)c1OCc1ccccc1F	85.7*	-4.4	0.1	91.3*	7.0	0.1
CC(C)c1cc(C(=O)Nc2sc3c(c2C#N)CCC3)no1	-5.4	-0.8	0.9	10.1	3.7	1.1
CC(=O)NC(CCS(C)(=O)=O)C(=O)Nc1c(C)cccc1C (stereo unspecified)	-15.4	.	1.1	-10.3	.	1.2
CN(C)c1ccc(NC(=O)CCCc2ccccc2)cc1	100.0*	-57.6	0.5	48.7	56.6	0
Nc1nc2ccccc2n1CCOc1ccccc1Cl	55.5*	.	0.7	30.2	.	0.4
Cc1ccc(/C=C2/CCc3c([nH]c4ccccc34)C2=O)cc1	63.4*	-7.0	0.8	24.5	6.7	0.4
CCCCC(=O)N(c1ccc(C)c(C)c1)C1C=CS(=O)(=O)C1 (stereo unspecified)	27.1	.	0.7	28.8	.	0.7
COc1ccc(-c2nc(C#N)c(NC(C)C)o2)cc1	85.9*	7.5	1	-1.2	-6.1	0.1
CCCCCCSc1nc(O)c(C2OC(=O)c3c2ccc(OC)c3OC)c(=O)n1-c1ccccc1 (stereo unspecified)	9.6	-15.6	0.6	39.3	18.2	0.9
CC(C)NC(=O)CCCc1ccccc1	20.6	.	1	-4.2	.	0.8
Cc1ccc(C(=O)NCC(=O)OCC(=O)c2c(N)n(C)c(=O)n(C)c2=O)s1	7.3	-8.4	0.4	58.4*	8.1	0.9
O=C(NNS(=O)(=O)c1ccccc1)c1ccncc1	-15.6	-1.0	1.2	-21.8	3.1	1.2
O=C(Nc1ccc(F)cc1)c1cccnc1N1CCCCC1	75.1*	-1.9	0.4	62.0*	2.0	0.2
COc1cc(NC(=O)c2cnn3c(C)cc(C)nc23)c(OC)cc1Cl	21.7	-6.5	0.9	11.3	6.6	0.8
CN1CCC(=NNC(=O)C(=O)NC(C)(C)C)CC1	31.3	13.1	0.4	55.4*	-13.5	0.7
Cc1cccc(-c2nsc(SCC(=O)N3CCCC3)n2)c1	50.4*	-5.1	1.1	-11.4	4.1	0.5
CCN1CC2=C(OC(N)=C(C#N)C2c2ccccc2)/C(=C\c2ccccc2)C1 (stereo unspecified)	90.7*	0.8	0.3	65.8*	2.8	0.1
CCOC(=O)N1CCN(S(=O)(=O)c2cc(-c3nn4c(C)nnc4c4ccccc34)ccc2C)CC1	56.1*	-8.5	0.2	80.1*	8.2	0.4
Cc1n[nH]c(C)c1S(=O)(=O)N(CC(=O)NC1CCCC1)c1ccc(C(C)C)cc1	61.0*	-1.8	0.3	74.7*	4.0	0.4
Cc1cc2cc(CCNC(=O)c3c(-c4ccccc4Cl)noc3C)c(=O)[nH]c2cc1C	13.3	.	0.5	47.0	.	0.9
CCN(CC)C(=O)CSc1nc(N)c(C#N)c(-c2cccs2)c1C#N	.	-4.2	.	.	5.3	.
COC(=O)c1nnn(-c2nonc2N)c1-c1cccs1	30.8	-2.3	1	-3.7	4.1	0.7
COc1cccc(NC(=O)C2CCN(S(=O)(=O)c3ccc4c(c3)OCCO4)CC2)c1	37.1	-22.6	1.5	-45.2	24.6	0.6
